Sampled rows, rich in hits. Any-hit rate of the full collection: about 3.7%.
DRV1 agonist = GPR32 (DRV1) agonism, beta-arrestin recruitment | O75388 | CHO-K1 GPR32 beta-arrestin PathHunter luminescence, 90 min; zero percent set by DMSO-only wells | activation, % at 76.9 µM | 48,000 compounds, 2.5% hits | AID 1346428;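 active = activation of at least 60% and not above a set upper limit, about 1 call in 100 departs from these limits; inconclusive = activation of 40% to 60%, or above that upper limit; inactive = activation under 40%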; also: 0% is about no effect
Target sequence (O75388 whole entry, looked up): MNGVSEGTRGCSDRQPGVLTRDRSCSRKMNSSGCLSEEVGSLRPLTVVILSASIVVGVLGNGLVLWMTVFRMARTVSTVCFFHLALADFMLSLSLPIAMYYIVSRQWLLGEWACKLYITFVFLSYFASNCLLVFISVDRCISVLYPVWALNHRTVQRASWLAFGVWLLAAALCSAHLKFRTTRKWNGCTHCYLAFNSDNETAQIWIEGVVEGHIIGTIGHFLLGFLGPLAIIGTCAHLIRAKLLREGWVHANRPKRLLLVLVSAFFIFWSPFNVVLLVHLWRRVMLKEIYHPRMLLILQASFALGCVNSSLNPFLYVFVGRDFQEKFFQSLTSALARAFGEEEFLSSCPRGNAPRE
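Using DMSO wells as EC0, agonist-induced signal was taken as chemiluminescence from beta-Gal reconstituted upon beta-arrestin recruitment to GPR32 in CHO-K1 cells after 90 min compound treatment.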
HTT-AS act = activators of huntingtin-antisense promoter activity. AID 1508624. 48,000 compounds, 0.24% hits. HEK293 HTT-AS promoter firefly luciferase reporter, 24 h; response scale: percent change from vehicle, -100% = no light. Potency, µM (series often up to 57.5 µM), inactives show at the top dose activity change, positive = activation, hits mostly activators; also: potency is read from the fitted curve at half-maximal effect; nearly all actives have a fitted effect of over 55% in size
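HEK293 cells carrying firefly luciferase reporters were seeded at 2,500 per well in Opti-MEM and cultured for 24 h. They were then treated with compounds at up to 57.5 uM final for 24 h at 37 degrees C before Dual-Glo luminescence readout.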
HTT promoter inh = HTT promoter inhibition; HEK293 HTT promoter firefly luciferase reporter, 24 h; Potency, µM (titrated, usually from 57.5 µM), without a hit: top-dose activity change, negative = inhibition, usual class: inhibitors; 48,000 compounds, 0.93% hits; AID 1508623; also: potency is read from the fitted curve at half-maximal effect; nearly all actives have a fitted effect of over 50% in size
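Luminescence was read after Dual-Glo reagent and a 10 min room-temperature incubation. Values were normalized to vehicle (0% activity) and zero RLU (-100% activity). Reporter HEK293 cells had been exposed to compounds (up to 57.5 uM final) for 24 h.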
The depositor's hits bear a star; ? = inconclusive; / = no result shown; [ ] = dose if it differs, or a comment. Unless noted, calls follow the shape of the dose curve; as a rule, active = well fitted curve in the direction sought with a large enough effect; inconclusive = small, poorly fitted or top-dose-only effect, or another doubt; inactive = no such curve, though single readings can be large; an effect the other way counts as inactive or inconclusive.

SMILES	DRV1 agonist	HTT-AS act	HTT promoter inh
COc1cccc(CNC(=O)Cn2nc(-c3ccc(Cl)cc3)ccc2=O)c1	76.2*	-10.4%	-2.0%
OC[C@H]1O[C@H](O[C@]2(CCl)O[C@H](CCl)[C@@H](O)[C@@H]2O)[C@H](O)[C@@H](O)[C@H]1Cl	6.4	2.8%	9.6%
C[C@H]1O[C@H](O[C@H]2[C@H](O)[C@@H](O)[C@@H](O[C@H]3[C@H](O)[C@@H](O)C(O)O[C@H]3CO)O[C@H]2CO)[C@H](O)[C@@H](O)[C@H]1N[C@H]1C=C(CO)[C@@H](O)[C@H](O)[C@@H]1O (some centres not stated)	/	0.1%	10.4%
O=C(Nc1nnc(SCc2cc(=O)c3ccccc3[nH]2)s1)c1ccccc1	32.8	-33.7%	?
Cc1cccc(CNC(=O)CN2C(=O)CCn3nc(-c4cn(C)c5ccccc45)cc32)c1	107.3*	-23.8%	-16.2%
N#Cc1ccc(Oc2ccc3c(c2)COB3O)cc1	/	0.2%	-0.7%
Cc1ccc(CNC(=O)c2nn(-c3ccc(Cl)cc3)nc2CO)cc1	-5.6	-19.3%	-22.2%
COc1cc(Cl)c(NS(=O)(=O)c2cc(-c3cc(C)no3)ccc2OC)c(OC)c1	-15.4	-35.6%	-25.0%
CC(C)c1ccc(NC(=O)c2cc3c(=O)oc4ccccc4c3s2)cc1	-6.4	-7.8%	-3.6%
Cc1cccc(CNC(=O)C2CCN(c3nn4cc(-c5ccc(F)cc5)nc4s3)CC2)c1	6.1	28.4%	4.4%
O=C(Nc1ccc(Br)cc1)c1ccc(F)c(S(=O)(=O)N2CCCc3ccccc32)c1	-3.7	-44.9%	2.24µM*
CC(C)c1ccc(NC(=O)Cn2c(=O)oc3cc(S(=O)(=O)N4CCCC4)ccc32)cc1	96.7*	-47.8%	14.1µM*
Cc1cc(OCC(=O)N2CCC(c3nc4ccccc4s3)CC2)ccc1Cl	78.0*	-28.0%	?
COc1ccc(C)cc1NC(=O)COc1cc(=O)n(C)c2ccccc12	26.5	1.7%	-6.9%
CC(=O)N[C@H]1[C@H]([C@H](O)[C@H](O)CO)OC(C(=O)O)=C[C@@H]1N=C(N)N	0.0	9.0%	-6.6%
Cn1cc(-c2ccc3nnc(C(F)(F)c4ccc5ncccc5c4)n3n2)cn1	/	-7.5%	3.0%
COc1c(Cl)cc(C(=O)Nc2cccc(-c3nc4ccccc4[nH]3)c2)cc1Cl	106.0*	-36.1%	-24.7%
CCCNS(=O)(=O)Nc1ncnc(OCCOc2ncc(Br)cn2)c1-c1ccc(Br)cc1	/	-6.8%	15.9%
CCc1ccc(Sc2cc(C(=O)NCc3cccc(OC)c3)c3ccccc3n2)cc1	5.6	-44.3%	?
CN1CCN(Cc2ccc(NC(=O)Nc3ccc(Oc4cc(NC(=O)C5CC5)ncn4)cc3)cc2C(F)(F)F)CC1	/	-30.9%	?
CCOc1ccccc1NC(=O)CCc1c(C)nc2cc(-c3ccccc3)nn2c1C	4.4	-65.8%	?
COc1ccc(C(=O)NCC(c2cccs2)S(=O)(=O)c2ccc(C)cc2)cc1 (configuration not stated)	9.7	-25.8%	?
COc1ccc(OC)c(NC(=O)Cn2cnc3ccc(S(=O)(=O)N4CCC(C)CC4)cc3c2=O)c1	-14.2	-30.7%	-29.5%
O=C(NCCc1csc2nc(-c3ccccc3F)nn12)c1ccccc1C(F)(F)F	25.9	-8.6%	-6.8%
CCCCCNC(=O)C1CCC(Cn2c(=O)c3sccc3n(CC)c2=O)CC1 (configuration not stated)	-2.9	-22.0%	-22.2%
SMILES	DRV1 agonist	HTT-AS act	HTT promoter inh
O=c1cc(-c2ccccc2)oc2ccccc12	62.3*	?	39.3%[116 µM]
Cc1c(NC(=O)OC[C@@H]2COCCN2)cn2ncnc(Nc3ccc4c(cnn4Cc4cccc(F)c4)c3)c12	/	-35.1%	-24.3%
Cc1ccc(CNC(=O)c2cccc(NC(=O)N3CCSc4ncccc43)c2)cc1	92.2*	-19.9%	?
COc1ccc(C)c2sc(N3CCN(C(=O)c4ccco4)CC3)nc12	86.0*	-27.2%	-24.1%
COc1ccc(CNC(=O)c2cnc(N3CCCC3)nc2C)cc1	-2.3	-9.7%	-19.3%
CC(=O)c1cccc(NC(=O)CC(c2ccc(C)cc2)N2Cc3ccccc3C2=O)c1 (configuration not stated)	-0.9	-29.2%	-17.5%
CN1CC(=O)NC1=NC(=O)Nc1cccc(Cl)c1	/	-0.5%	1.0%
CCCN(CCC)CCCNC(=O)c1sc2nc3n(c(=O)c2c1C)CCC3	-2.7	-8.7%	2.9%
COc1cc2[nH]c(=O)n(CCCCCC(=O)N3CCN(c4cccc(C(F)(F)F)c4)CC3)c(=O)c2cc1OC	63.1*	-24.7%	?
CN(C)CC[C@H](CSc1ccccc1)Nc1ccc(S(=O)(=O)NC(=O)c2ccc(N3CCN(Cc4ccccc4-c4ccc(Cl)cc4)CC3)cc2)cc1[N+](=O)[O-]	/	-12.5%	-12.4%
O=C(C1CC1)N1CCc2cc(Br)cc(S(=O)(=O)Nc3ccc(C(F)(F)F)cc3)c21	65.4*	-50.3%	?
COc1ccc(COC(=O)c2[nH]c3c(c2C)C(=O)CC(c2ccc(OC)c(OC)c2)C3)cc1 (configuration not stated)	6.7	-74.0%	10µM*
CCOC(=O)c1sc(N2C(=O)c3oc4cc(C)c(C)cc4c(=O)c3C2c2ccc(C)cc2)nc1C (configuration not stated)	8.9	-18.8%	-9.1%
NCC1OC(O[C@H]2[C@H](O)[C@@H](OC3C(O)C(N)CC(N)C3OC3OC(CO)C(O)C(O)C3N)O[C@@H]2CO)C(N)C(O)C1O (some centres not stated)	4.3	/	/
Cc1ccc(NC(=O)CSc2nc(C)c(Cc3ccccc3)c(=O)[nH]2)cc1	62.7*	-28.3%	-29.4%
Cc1ccc(Nc2sc(C(=O)c3ccccc3)c(N)c2C(=O)Nc2ccc(Cl)cc2)cc1	-85.4	-35.7%	?
Cc1ccccc1CNC(=O)CN(c1cccc(C)c1C)S(C)(=O)=O	-7.6	-6.7%	-17.7%
Cc1ccc(/C=C/C(=O)Nc2ccccc2C(N)=O)o1	17.5	3.98µM*	60.3%
CO[C@@H]1[C@H](N(C)C(=O)c2ccccc2)C[C@H]2O[C@]1(C)n1c3ccccc3c3c4c(c5c6ccccc6n2c5c31)C(=O)NC4	/	-30.8%	-29.1%
CCn1c(=N)c(C(=O)NCC2CCCO2)cc2c(=O)n3cc(C)ccc3nc21 (configuration not stated)	-9.1	-6.3%	-1.4%
COCCN1C(=O)c2[nH]nc(-c3cc(C)ccc3O)c2C1c1ccc(C(C)C)cc1 (configuration not stated)	25.2	-13.7%	-12.4%
COC(=O)c1ccccc1NC(=O)c1ccc2nc(Cc3ccccc3)oc2c1	-17.7	-5.0%	6.4%
CC(=O)N1c2c(cc(Br)cc2S(=O)(=O)Nc2ccccc2C)CC1C (configuration not stated)	0.6	-25.5%	-23.2%
CCC(=O)N1CCc2cc(CNS(=O)(=O)c3ccc(C(C)C)cc3)ccc21	108.6*	-30.6%	-24.1%
COc1ccccc1C(=O)Nc1nc2n(n1)C(c1ccc(F)cc1)C=C(c1ccc(Cl)cc1)N2 (configuration not stated)	10.7	-37.7%	?
N.N.N.N.N.N.N.N.N.N.N.N.N.N.O.O.[Ru+4].[Ru+5].[Ru+5]	-17.4	/	/
CCOC(=O)c1c(NC(=O)CSc2cn(CCNC(=O)c3ccccc3OC)c3ccccc23)sc2c1CCC2	-16.2	-27.6%	-26.9%
COc1cccc(Nc2ccc3cc(S(=O)(=O)N4CCC(C)CC4)ccc3n2)c1	-10.6	-36.7%	-12.2%

Source: PubChem BioAssay (National Center for Advancing Translational Sciences (NCATS))
